# Test results reported in paper PMC9911399, “Two distinct binding modes provide the RNA-binding protein RbFox with extraordinary sequence specificity”.
# Substitutions are numbered along the chain they refer to; changes in the protein carry UniProt numbers. Whole data set: some 16,000 sequences, median “ka relative to ugcaugu” near 0.096, cut for the highest 2% near 0.35. The entries come from a sample that favours the highest values as a whole.
# T1: RBFOX1 RRM RbFoxmut (Fox-RRM*) (Homo sapiens, UniProt Q9NWB1 109-208, R118D;E147R;N151S;E152T)
# T1 sequence: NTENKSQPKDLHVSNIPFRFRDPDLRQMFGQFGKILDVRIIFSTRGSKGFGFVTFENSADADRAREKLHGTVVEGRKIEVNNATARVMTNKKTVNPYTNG
# B1: ACGUAGU (DNA:RNA)
# RNA: GGGAGACCGGAAUUCAGAUUGUCCACGUAGUUUAAAUCCCGUCGUAGCCACCA
# DNA 1: CAATCTGAATTCCGGTCTCCC
# DNA 2: TGGTGGCTACGACGGGATT
# B2: CAACGCA (DNA:RNA)
# RNA: GGGAGACCGGAAUUCAGAUUGUCCCAACGCAUUAAAUCCCGUCGUAGCCACCA
# DNA 1: CAATCTGAATTCCGGTCTCCC
# DNA 2: TGGTGGCTACGACGGGATT
# B3: UGUAUAC (DNA:RNA)
# RNA: GGGAGACCGGAAUUCAGAUUGUCCUGUAUACUUAAAUCCCGUCGUAGCCACCA
# DNA 1: CAATCTGAATTCCGGTCTCCC
# DNA 2: TGGTGGCTACGACGGGATT
# B4: UUCCAAG (DNA:RNA)
# RNA: B3 RNA with G26U, U27C, A28C, U29A, C31G
# DNA 1: CAATCTGAATTCCGGTCTCCC
# DNA 2: TGGTGGCTACGACGGGATT
# B5: AUCGUGG (DNA:RNA)
# RNA: B1 RNA with C26U, G27C, U28G, A29U, U31G
# DNA 1: CAATCTGAATTCCGGTCTCCC
# DNA 2: TGGTGGCTACGACGGGATT
# B6: CGUUUCG (DNA:RNA)
# RNA: B3 RNA with U25C, A28U, A30C, C31G
# DNA 1: CAATCTGAATTCCGGTCTCCC
# DNA 2: TGGTGGCTACGACGGGATT
# B7: CAAAACG (DNA:RNA)
# RNA: B2 RNA with C28A, G29A, A31G
# DNA 1: CAATCTGAATTCCGGTCTCCC
# DNA 2: TGGTGGCTACGACGGGATT
# B8: GAGAGGA (DNA:RNA)
# RNA: B2 RNA with C25G, A27G, C28A, C30G
# DNA 1: CAATCTGAATTCCGGTCTCCC
# DNA 2: TGGTGGCTACGACGGGATT
# B9: GAAUGAG (DNA:RNA)
# RNA: B2 RNA with C25G, C28U, C30A, A31G
# DNA 1: CAATCTGAATTCCGGTCTCCC
# DNA 2: TGGTGGCTACGACGGGATT
# B10: CUAUGAG (DNA:RNA)
# RNA: B2 RNA with A26U, C28U, C30A, A31G
# DNA 1: CAATCTGAATTCCGGTCTCCC
# DNA 2: TGGTGGCTACGACGGGATT
# B11: GAUUGAG (DNA:RNA)
# RNA: B2 RNA with C25G, A27U, C28U, C30A, A31G
# DNA 1: CAATCTGAATTCCGGTCTCCC
# DNA 2: TGGTGGCTACGACGGGATT
# B12: CGAUGAG (DNA:RNA)
# RNA: B2 RNA with A26G, C28U, C30A, A31G
# DNA 1: CAATCTGAATTCCGGTCTCCC
# DNA 2: TGGTGGCTACGACGGGATT
# B13: GGAUGAG (DNA:RNA)
# RNA: B2 RNA with C25G, A26G, C28U, C30A, A31G
# DNA 1: CAATCTGAATTCCGGTCTCCC
# DNA 2: TGGTGGCTACGACGGGATT
# B14: GUAUGAG (DNA:RNA)
# RNA: B2 RNA with C25G, A26U, C28U, C30A, A31G
# DNA 1: CAATCTGAATTCCGGTCTCCC
# DNA 2: TGGTGGCTACGACGGGATT
# B15: AUUACUA (DNA:RNA)
# RNA: B3 RNA with U25A, G26U, U29C, A30U, C31A
# DNA 1: CAATCTGAATTCCGGTCTCCC
# DNA 2: TGGTGGCTACGACGGGATT
# B16: GGCAUUG (DNA:RNA)
# RNA: B3 RNA with U25G, U27C, A30U, C31G
# DNA 1: CAATCTGAATTCCGGTCTCCC
# DNA 2: TGGTGGCTACGACGGGATT
# B17: GGCAUCC (DNA:RNA)
# RNA: B3 RNA with U25G, U27C, A30C
# DNA 1: CAATCTGAATTCCGGTCTCCC
# DNA 2: TGGTGGCTACGACGGGATT
# B18: GUCGGCA (DNA:RNA)
# RNA: B2 RNA with C25G, A26U, A27C, C28G
# DNA 1: CAATCTGAATTCCGGTCTCCC
# DNA 2: TGGTGGCTACGACGGGATT
# B19: GGCACCG (DNA:RNA)
# RNA: B3 RNA with U25G, U27C, U29C, A30C, C31G
# DNA 1: CAATCTGAATTCCGGTCTCCC
# DNA 2: TGGTGGCTACGACGGGATT
# B20: GGCAUUC (DNA:RNA)
# RNA: B3 RNA with U25G, U27C, A30U
# DNA 1: CAATCTGAATTCCGGTCTCCC
# DNA 2: TGGTGGCTACGACGGGATT
# B21: GGCAUCG (DNA:RNA)
# RNA: B3 RNA with U25G, U27C, A30C, C31G
# DNA 1: CAATCTGAATTCCGGTCTCCC
# DNA 2: TGGTGGCTACGACGGGATT
# B22: CGAUGAA (DNA:RNA)
# RNA: B2 RNA with A26G, C28U, C30A
# DNA 1: CAATCTGAATTCCGGTCTCCC
# DNA 2: TGGTGGCTACGACGGGATT
# B23: AAAAUAC (DNA:RNA)
# RNA: B3 RNA with U25A, G26A, U27A
# DNA 1: CAATCTGAATTCCGGTCTCCC
# DNA 2: TGGTGGCTACGACGGGATT
# B24: CCACGAC (DNA:RNA)
# RNA: B2 RNA with A26C, C30A, A31C
# DNA 1: CAATCTGAATTCCGGTCTCCC
# DNA 2: TGGTGGCTACGACGGGATT
# B25: AUUAACG (DNA:RNA)
# RNA: B1 RNA with C26U, G27U, U28A, G30C, U31G
# DNA 1: CAATCTGAATTCCGGTCTCCC
# DNA 2: TGGTGGCTACGACGGGATT
# B26: AUCCAUG (DNA:RNA)
# RNA: B1 RNA with C26U, G27C, U28C, G30U, U31G
# DNA 1: CAATCTGAATTCCGGTCTCCC
# DNA 2: TGGTGGCTACGACGGGATT
# B27: AUGAAUC (DNA:RNA)
# RNA: B1 RNA with C26U, U28A, G30U, U31C
# DNA 1: CAATCTGAATTCCGGTCTCCC
# DNA 2: TGGTGGCTACGACGGGATT
# B28: AUGAUUG (DNA:RNA)
# RNA: B1 RNA with C26U, U28A, A29U, G30U, U31G
# DNA 1: CAATCTGAATTCCGGTCTCCC
# DNA 2: TGGTGGCTACGACGGGATT
# B29: ACCAUGA (DNA:RNA)
# RNA: B1 RNA with G27C, U28A, A29U, U31A
# DNA 1: CAATCTGAATTCCGGTCTCCC
# DNA 2: TGGTGGCTACGACGGGATT
# B30: AUGAAUG (DNA:RNA)
# RNA: B1 RNA with C26U, U28A, G30U, U31G
# DNA 1: CAATCTGAATTCCGGTCTCCC
# DNA 2: TGGTGGCTACGACGGGATT
# B31: AUGAUUC (DNA:RNA)
# RNA: B3 RNA with U25A, G26U, U27G, A30U
# DNA 1: CAATCTGAATTCCGGTCTCCC
# DNA 2: TGGTGGCTACGACGGGATT
# Biological target: T1, RBFOX1 RRM RbFoxmut (Fox-RRM*)
# Test: EMSA; HiTS-Eq, 1 nM pool, 10 min; buffer printed only for the single-RNA assays: 10 mM Tris pH 7.5, 150 mM NaCl, 3.4 mM EDTA, 0.001% NP-40, 30 C
# Details: tags: His6 N-terminal (pET28a); label: 5' 32P
# Outline: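 Purified wild-type or mutant RbFox RRM at increasing concentrations was equilibrated with 1 nM of 5′-radiolabelled RNA carrying 7 randomized nucleotides for 10 min in 50 µL. Unbound RNA was separated by 8% native PAGE and sequenced. Relative association constants came from read-count changes of each RNA species compared with the control reaction, normalised to the cognate motif.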
row,Binder,binding signal
1,B1,0.15 KA relative to UGCAUGU
2,B2,0.161 KA relative to UGCAUGU
3,B3,0.114 KA relative to UGCAUGU
4,B4,0.0952 KA relative to UGCAUGU
5,B5,0.124 KA relative to UGCAUGU
6,B6,0.17 KA relative to UGCAUGU
7,B7,0.0837 KA relative to UGCAUGU
8,B8,0.0596 KA relative to UGCAUGU
9,B9,0.983 KA relative to UGCAUGU
10,B10,0.107 KA relative to UGCAUGU
11,B11,0.183 KA relative to UGCAUGU
12,B12,0.133 KA relative to UGCAUGU
13,B13,0.225 KA relative to UGCAUGU
14,B14,0.513 KA relative to UGCAUGU
15,B15,0.129 KA relative to UGCAUGU
16,B16,0.394 KA relative to UGCAUGU

row,Binder,binding signal
1,B17,0.229 KA relative to UGCAUGU
2,B18,0.13 KA relative to UGCAUGU
3,B19,0.132 KA relative to UGCAUGU
4,B20,0.119 KA relative to UGCAUGU
5,B21,0.467 KA relative to UGCAUGU
6,B22,0.123 KA relative to UGCAUGU
7,B23,0.076 KA relative to UGCAUGU
8,B24,0.0943 KA relative to UGCAUGU
9,B25,0.134 KA relative to UGCAUGU
10,B26,0.1 KA relative to UGCAUGU
11,B27,0.334 KA relative to UGCAUGU
12,B28,0.428 KA relative to UGCAUGU
13,B29,0.076 KA relative to UGCAUGU
14,B30,1.02 KA relative to UGCAUGU
15,B31,0.139 KA relative to UGCAUGU
